DT40 TDP1 CPT: growth inhibition of DT40 Tdp1-/-;hTDP1 cells with camptothecin (screen for TDP1 inhibitors) | chicken DT40 Tdp1-/-;hTDP1 cells + 20 nM CPT, ATP luminescence, 48 h | Potency, µM (titrated, usually from 46.2 µM), inactives show top-dose activity change, negative = growth inhibition, usual class: inhibitors | AID 686979 | 420,000 compounds, 12% hits; further: potency means the concentration at half of the fitted maximal effect; nearly all actives have a fitted effect of over 55% in size
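Cell growth measured by CellTiter-Glo luminescence after a minimum 48 h, 37 C compound exposure with 20 nM CPT in Tdp1-knockout DT40 cells stably expressing hTDP1, seeded 400/well; qHTS titration format.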
Giardia kill: Giardia lamblia killing. Giardia lamblia trophozoite viability. activity change, % at 7.66 µM, hits read low. 340,000 compounds, 0.15% hits. AID 540267; in the data active means activity change below about -80%; inconclusive means between about -30% and that limit;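 further: parasites exposed to compound for two days anaerobically before the ATP read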
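Anaerobic 48 hrs incubation at 37 deg C of 100 trophozoites/well with test compounds; ATPLite 1-Step luminescence, 15-30 min RT, reports cellular ATP as viability.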
DT40 TDP1 no CPT: qHTS for Inhibitors of human tyrosyl-DNA phosphodiesterase 1 (TDP1): qHTS in cells in absence of CPT | DT40 Tdp1-/- hTDP1 cells, no CPT, ATP luminescence, 48 h | 420,000 compounds, 15% hits | Potency, µM (series often up to 46.2 µM), inactives show top-dose activity change, negative = growth inhibition, actives largely listed as inhibitors | AID 686978, 2013; further: potency means the concentration at half of the fitted maximal effect; nearly all actives have a fitted effect of over 55% in size
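Chicken DT40 Tdp1-/- cells stably complemented with human TDP1 were seeded at 400 cells/well with DMSO in place of 20 nM camptothecin. After compound pinning, cells grew at least 48 hr at 37 °C; viability read by CellTiter-Glo luminescence.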
ELG1 repair inh: blocks ELG1-dependent DNA repair in HEK293T cells | Potency, µM (titrated, usually from 46.1 µM), inactives show at the top dose activity change, negative = inhibition, most hits filed as inhibitors | HEK293T ELG1-luciferase reporter, luminescence, 16 h; DNA damage induced by 5-fluorouridine | 330,000 compounds, 2.3% hits; further: potency means the concentration at half of the fitted maximal effect; nearly all actives have a fitted effect of over 55% in size
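Overnight (16 hr) co-exposure of 2,000 cells/well to 5-fluorouridine and compound at 37 °C preceded detection. Luciferase was quantified via ONE-Glo luminescence; loss of signal denotes inhibition.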
IL-1B inflam inh: inhibitors of inflammasome signaling (IL-1 beta secretion); THP-1 LPS/ATP IL-1B secretion, AlphaLISA, 16 h; stronger effect = lower value; activity change, % at 57.5 µM; 360,000 compounds, 4.7% hits; AID 743279; in the data active means activity change below about -50%; inconclusive means mostly about -30% to -49%
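Secreted IL-1B measured by AlphaLISA bead assay after 16 h compound exposure of THP-1 cells; compounds (final up to 57.5 uM) added 1 h before LPS (250 ng/mL) and ATP (1.25 mM) stimulation; lower signal means less secretion.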
TDP1 block: inhibitors of human tyrosyl-DNA phosphodiesterase TDP1; 350,000 compounds, 0.28% hits; recombinant TDP1, AlphaScreen DNA substrate cleavage; Potency, µM (titrated, usually from 130 µM), for inactives: at the top dose activity change, negative = inhibition, hits mostly inhibitors; Q9NUW8; further: potency means the concentration at half of the fitted maximal effect; nearly all actives have a fitted effect of over 40% in size
Target sequence (Q9NUW8 whole entry, looked up): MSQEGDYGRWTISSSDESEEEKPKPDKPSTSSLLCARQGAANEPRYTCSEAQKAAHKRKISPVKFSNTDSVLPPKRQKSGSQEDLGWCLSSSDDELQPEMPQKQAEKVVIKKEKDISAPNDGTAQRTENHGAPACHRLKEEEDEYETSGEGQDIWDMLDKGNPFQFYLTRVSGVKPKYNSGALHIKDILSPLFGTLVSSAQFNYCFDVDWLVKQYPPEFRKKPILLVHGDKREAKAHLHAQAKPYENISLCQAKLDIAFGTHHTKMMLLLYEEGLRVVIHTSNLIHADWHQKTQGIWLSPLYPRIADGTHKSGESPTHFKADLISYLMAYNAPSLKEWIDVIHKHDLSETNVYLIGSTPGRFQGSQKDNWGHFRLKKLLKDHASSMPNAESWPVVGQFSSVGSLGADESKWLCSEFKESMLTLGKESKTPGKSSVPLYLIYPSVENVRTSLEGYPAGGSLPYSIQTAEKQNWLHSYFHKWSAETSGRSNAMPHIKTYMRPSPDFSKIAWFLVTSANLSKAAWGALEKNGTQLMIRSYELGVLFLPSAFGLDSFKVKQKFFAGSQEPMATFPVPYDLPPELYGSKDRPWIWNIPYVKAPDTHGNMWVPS
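Recombinant human Tdp1 (E. coli-expressed, 1 nM final) preincubated with compounds 15 min at room temperature, then 5'-biotin/3'-phosphotyrosine-FITC DNA substrate (15 nM final) added for 5 min. AlphaScreen beads (10 ug/ml final) added 10 min; cleavage lowers signal.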
Starred values were filed as active, the others as inactive. Hits are enriched below; roughly 19% of the tested compounds scored in any of these assays. Unless noted, the call rests on the fitted dose curve; in most records, active means well fitted curve in the direction sought with a large enough effect; inconclusive means small, poorly fitted or top-dose-only effect, or another doubt; inactive means no such curve, though single readings can be large; an effect the other way counts as inactive or inconclusive. On the % scale 0 is the no-effect control and ±100 the full control effect.

Results for Cc1cccc(-c2nc(C#N)c(N3CCC(C)CC3)o2)c1 ?
DT40 TDP1 CPT: -5%; Giardia kill: 26; DT40 TDP1 no CPT: 1%; ELG1 repair inh: -3%; IL-1B inflam inh: 26

Results for COc1ccccc1N1C(=O)c2cccnc2C1=O ?
DT40 TDP1 CPT: -2%; Giardia kill: -8; DT40 TDP1 no CPT: -12%; ELG1 repair inh: -10%; IL-1B inflam inh: -2; TDP1 block: -1%

Results for COc1cccc(CNc2ccc([N+](=O)[O-])cc2Cl)c1O ?
DT40 TDP1 CPT: inconclusive; Giardia kill: 11; DT40 TDP1 no CPT: inconclusive; ELG1 repair inh: inconclusive; IL-1B inflam inh: inconclusive; TDP1 block: 5%

Results for O=C(CSc1nnc(-c2cccs2)n1CC1CCCO1)N1CCCC1 (centres undefined) ?
DT40 TDP1 CPT: 28%; Giardia kill: 1; DT40 TDP1 no CPT: -14%; ELG1 repair inh: 11%; IL-1B inflam inh: 7; TDP1 block: 6%

Results for CCN(c1ccccc1)S(=O)(=O)c1ccc2c(c1)OCCO2 ?
DT40 TDP1 CPT: 16µM*; Giardia kill: -4; DT40 TDP1 no CPT: inconclusive; ELG1 repair inh: -1%; IL-1B inflam inh: 55; TDP1 block: -4%

What do the screens show for `O=C(NC(=S)Nc1ccccc1Br)C1CCCCC1`?
DT40 TDP1 CPT: 18µM*; Giardia kill: -9; DT40 TDP1 no CPT: 16µM*; ELG1 repair inh: inconclusive; IL-1B inflam inh: 21; TDP1 block: -5%

How did Cc1cccc2cc3c(N)c(C(=O)N4CCc5ccccc54)sc3nc12 do in these assays?
DT40 TDP1 CPT: 3.7µM*; Giardia kill: 5; DT40 TDP1 no CPT: 2.9µM*; ELG1 repair inh: -2%; IL-1B inflam inh: 0; TDP1 block: 1%

How did COc1ccccc1C1CCN(c2cc(O)ccc2[N+](=O)[O-])CC1 do in these assays?
DT40 TDP1 CPT: -21%; Giardia kill: -18; DT40 TDP1 no CPT: inconclusive; ELG1 repair inh: 12µM*; IL-1B inflam inh: -6; TDP1 block: 11%

Results for COc1ccc(OC)c(CCNC(=O)CCCn2c(=O)c3cccn3c3ccc(F)cc32)c1 ?
DT40 TDP1 CPT: 18µM*; DT40 TDP1 no CPT: 9.2µM*; TDP1 block: 1%

How did Cc1ccc(Cl)cc1N1CCN(C(=O)Cn2ncc3c4ccccc4n(C)c3c2=O)CC1 do in these assays?
DT40 TDP1 CPT: 6%; DT40 TDP1 no CPT: -1%; TDP1 block: -3%

Results for Cc1ccc(NC(=O)C2CCN(S(=O)(=O)c3ccc(N4CCCC4=O)cc3)CC2)cc1Cl ?
DT40 TDP1 CPT: 5.8µM*; Giardia kill: -2; DT40 TDP1 no CPT: 4.1µM*; ELG1 repair inh: inconclusive; IL-1B inflam inh: -5; TDP1 block: 2%

What do the screens show for `COc1ccc(NC(=O)c2cc(S(=O)(=O)N3CCCCCC3)cn2C)cc1Cl`?
DT40 TDP1 CPT: inconclusive; DT40 TDP1 no CPT: inconclusive; TDP1 block: 1%

How did CC(C)(C)OC(=O)N1CCc2onc(-c3ccccc3[N+](=O)[O-])c2C1=O do in these assays?
DT40 TDP1 CPT: 11%; DT40 TDP1 no CPT: 20%; IL-1B inflam inh: 16

What do the screens show for `CCN(C(=S)NC(=O)CCc1ccccc1)c1ccccc1`?
DT40 TDP1 CPT: inconclusive; Giardia kill: -2; DT40 TDP1 no CPT: inconclusive; ELG1 repair inh: 12%; IL-1B inflam inh: inconclusive; TDP1 block: 5%

Screening results deposited in PubChem BioAssay by National Center for Advancing Translational Sciences (NCATS).
